The record followed here is PubChem BioAssay AID861 (The Scripps Research Institute Molecular Screening Center, 2007).

About 360 (0.18%) of roughly 200,000 compounds were called active. Cut-off read from the data, not from the text of the source: active = inhibition above about 25%; inactive = the rest. What follows is part of a selection rich in actives, with near analogues and random picks from the rest.

Sequence of Toll-like receptor 4 (Homo sapiens) + Myeloid differentiation primary response protein MyD88 (Homo sapiens) (O00206 whole entry, looked up): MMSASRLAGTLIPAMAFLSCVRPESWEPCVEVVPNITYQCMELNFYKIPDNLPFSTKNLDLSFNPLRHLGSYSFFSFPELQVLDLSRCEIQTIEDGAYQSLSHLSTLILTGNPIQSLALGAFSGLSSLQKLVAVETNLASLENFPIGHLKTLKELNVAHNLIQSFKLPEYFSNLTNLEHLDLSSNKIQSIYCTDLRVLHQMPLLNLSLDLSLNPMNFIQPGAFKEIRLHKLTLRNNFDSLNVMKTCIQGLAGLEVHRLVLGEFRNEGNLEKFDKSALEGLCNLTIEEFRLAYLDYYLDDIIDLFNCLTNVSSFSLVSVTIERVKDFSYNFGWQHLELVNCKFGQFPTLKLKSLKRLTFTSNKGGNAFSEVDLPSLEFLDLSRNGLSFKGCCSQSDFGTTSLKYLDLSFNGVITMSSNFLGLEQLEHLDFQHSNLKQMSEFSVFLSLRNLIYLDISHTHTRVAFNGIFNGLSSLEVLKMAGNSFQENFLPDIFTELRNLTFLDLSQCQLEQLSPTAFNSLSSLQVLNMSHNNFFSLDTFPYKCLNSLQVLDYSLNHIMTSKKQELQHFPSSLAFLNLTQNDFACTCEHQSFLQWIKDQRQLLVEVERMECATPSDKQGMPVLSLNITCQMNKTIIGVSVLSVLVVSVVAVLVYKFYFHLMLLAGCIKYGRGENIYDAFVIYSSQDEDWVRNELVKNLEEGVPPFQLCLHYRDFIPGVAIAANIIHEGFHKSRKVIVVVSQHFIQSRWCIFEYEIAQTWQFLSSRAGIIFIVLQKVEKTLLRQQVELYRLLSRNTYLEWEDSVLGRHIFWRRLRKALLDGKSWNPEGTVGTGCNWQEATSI
Sequence of Toll-like receptor 4 (Homo sapiens) + Myeloid differentiation primary response protein MyD88 (Homo sapiens) (Q99836 whole entry, looked up): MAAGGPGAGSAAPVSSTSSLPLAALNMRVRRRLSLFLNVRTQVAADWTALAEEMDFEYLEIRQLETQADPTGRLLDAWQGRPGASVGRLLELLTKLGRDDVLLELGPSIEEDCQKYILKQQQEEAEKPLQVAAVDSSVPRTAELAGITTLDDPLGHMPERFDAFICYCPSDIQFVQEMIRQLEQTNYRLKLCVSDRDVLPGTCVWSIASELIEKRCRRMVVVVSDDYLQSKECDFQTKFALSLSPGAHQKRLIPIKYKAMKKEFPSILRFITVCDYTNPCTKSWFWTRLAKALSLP

This assay has as its target Toll-like receptor 4 (Homo sapiens) + Myeloid differentiation primary response protein MyD88 (Homo sapiens) (UniProt O00206+Q99836). Description: disruptors of TLR4 binding to MyD88 – cell-based, HeLa CL3-4, BLA complementation, FRET ratio, primary screen (AID 861).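 Note: 0% = vehicle and 100% = reference inhibitor.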 Particulars: HeLa CL3-4 TLR4/MyD88 BLA complementation, at 8.4 µM, stronger effect = higher value.
What is called inhibition is the relative decrease from the control value, in per cent. Consider `COc1ccc(C2CC(c3cccs3)=NN2c2ccccc2)cc1` (centres undefined), for which the inhibition was 0.51% (inactive). For the compound `COc1cc(C(=O)N[C@@H](C)C(=O)NCc2ccco2)cc(OC)c1OC`, the inhibition is 5.84% (inactive). On to `S=c1[nH]nc(-c2ccccc2)n1/N=C/c1c[nH]c2ccccc12`, for which the inhibition is -1.22% (inactive).

Regarding `COc1ccccc1N1N=C(c2cccs2)CC1c1ccccc1` (centres undefined), the inhibition is 44.4% (active). As to `CCCn1c(=S)[nH]c2ccc(C(F)(F)F)cc21`, the inhibition was -6.93% (inactive).

For the compound `Cc1nc(N2CCN(c3ncccn3)CC2)c2oc3ccccc3c2n1`, the inhibition is 7.8% (inactive). Turning to `CCN(CC)c1ccc2oc(=O)c(C)nc2c1`, the inhibition was 26.6% (active).

As for `O=C(/C=C/c1ccc(N2CCOCC2)cc1)c1ccccc1`, the inhibition is 27.9% (active). With `Cc1cccc(C(=O)N2CCc3c([nH]c4ccccc34)C2CC(C)C)n1` (centres undefined), the inhibition was -16.4% (inactive). Next, `O=C(c1ccc(Cl)cc1)c1cnc(Nc2ccccc2)s1`: 25.8% (active); `COc1cc(NC(=O)COC(=O)c2cnc(C)cn2)c(C)cc1[N+](=O)[O-]`: 0.72% (inactive). For the compound `CCOc1ccc(-n2cnnn2)cc1S(=O)(=O)N1CCC(C)CC1C` (centres undefined), the inhibition was -2.33% (inactive). Take `CCCn1nnc(NC(=O)COc2ccc(CC)cc2)n1`: the inhibition was 9.27% (inactive). In the case of `Cc1cc(F)ccc1S(=O)(=O)N1CCCOC1CNC(=O)C(=O)NCCC1=CCCCC1` (centres undefined), the inhibition was -6.72% (inactive). Consider `COCCCNC(=S)NNC(=O)C(O)(c1ccccc1)c1ccccc1`, for which the inhibition was 1.88% (inactive). Regarding `CCC(=O)NC(=Nc1nc2ccccc2s1)NC(=O)CC`, the inhibition was -5.21% (inactive). `Oc1ccccc1C=NC1CCCCC1N=Cc1ccccc1O` (centres undefined): the inhibition was -2.31% (inactive).

Regarding `CCOC(=O)CCCN1CC(O)=C(c2nc3ccccc3s2)C1=N`, the inhibition was -14.8% (inactive). On to `CN(c1ccccc1)c1nc(N)c([N+](=O)[O-])c(NCc2ccco2)n1`, for which the inhibition is -1.5% (inactive).

As to `CC1=NN(c2cccc(Cl)c2)C(=O)C12CC(C)=C(C)CS2` (centres undefined), the inhibition was 2.14% (inactive). Turning to `Cc1cc(C)cc(OCC(=O)NCc2cc(C)nc3ccccc23)c1`, the inhibition was 8.6% (inactive). For the compound `CCOC(=O)C1=C(CC)Nc2ccccc2N=C1N`, the inhibition is -10.4% (inactive). Next, `CCN1CCC2(CCN(Cc3cn[nH]c3-c3ccc(OC)c(F)c3)C2)C1` (centres undefined): -1.36% (inactive); `Cc1cc(/C=N/NC(=O)CC2(C)OCCO2)c(C)n1-c1ccc(Cl)c(Cl)c1`: -8.27% (inactive); `Cc1nn(Cc2ccc(Cl)cc2)c(Cl)c1/C=N/NC(=O)CNc1ccccc1F`: -10.4% (inactive). Next, `Cc1[nH]c2ccccc2c1/C=N\NC(=O)Cn1nnc(-c2ccccc2)n1`: -5.01% (inactive); `COc1ccc(NC(=S)Nc2ccc(S(N)(=O)=O)cc2)c(C)c1`: -9.09% (inactive). Regarding `COc1ccc(F)c(-c2nc(CN3CCC(c4ccccc4)CC3)c(C)o2)c1`, the inhibition is -6.39% (inactive). Take `CCc1ccc2c(c1)C1(NN=C(c3ccccc3)S1)C(=O)N2` (centres undefined): the inhibition was 25.3% (active). Take `O=C(CN1CCCCC1)Nc1ccccc1Cl`: the inhibition is -3.05% (inactive). In the case of `C=C1c2cc(CC)ccc2NC(=O)N1c1ccc(C)cc1`, the inhibition is 1.66% (inactive).

Take `Cc1cc(-c2csc(N)n2)c(C)n1Cc1ccccc1`: the inhibition was 5.78% (inactive). Next, `CCOC(=O)c1c(N)sc(C(C)=O)c1C`: 1.12% (inactive); `CCOC(=O)Cc1csc(NC(=O)CSc2ccc(Br)cc2)n1`: -6.41% (inactive).

For the compound `Cc1cccc(C)c1N1CCN(S(=O)(=O)N2CCCCC2)CC1`, the inhibition is -5.18% (inactive). Regarding `O=C(Cn1nnc(-c2ccccc2)n1)N/N=C/c1ccc(-c2ccc(Cl)cc2)o1`, the inhibition was 8.21% (inactive). For `O=C(CN1CCCC1)N1CCN(c2ccccc2)CC1` the value was -1.74% (inactive); for `CC(=O)Nc1ccc(CN2CCN(Cc3ccc(F)c(F)c3)C(CCO)C2)cc1` (centres undefined), -0.85% (inactive); for `COC(=O)/C(=C1\Oc2ccc(C(C)(C)C)cc2S1)C(F)(F)F`, 6.06% (inactive). As to `COc1ccc(-c2onc(C)c2-c2ccc3c(c2)OCCO3)c(O)c1`, the inhibition was 1.48% (inactive). Regarding `COc1cccc(/C=C(/CC(=O)Nc2ccc(N3CCOCC3)cc2)c2nc3ccccc3s2)c1`, the inhibition is 5.83% (inactive). Turning to `COc1ccccc1CC(=O)Nc1ccc(F)cc1F`, the inhibition is -14.3% (inactive). For the compound `CC1=NN(c2ccccc2)C(=O)C1C(=O)c1ccc([N+](=O)[O-])cc1` (centres undefined), the inhibition was 1.28% (inactive). Next, `COCCCNC(=O)C1CCC(CNS(=O)(=O)c2ccc(OC)cc2)CC1` (centres undefined): 3.23% (inactive). Turning to `CCN(CC(=O)NC1CCS(=O)(=O)C1)S(=O)(=O)c1ccccc1` (centres undefined), the inhibition is 1.44% (inactive). Turning to `Cc1ccc(OCCCC(=O)NC(C)c2ccccc2)c(C)c1` (centres undefined), the inhibition is -0.61% (inactive). Next, `Cc1ccccc1OCCOc1ccc([N+](=O)[O-])cc1/C=N/n1cnnc1`: -17.5% (inactive); `Cc1cccc2cc(CN(Cc3cccs3)C(=S)NCc3ccco3)c(=O)[nH]c12`: 6.03% (inactive); `CCn1cc(-c2cc(C(=O)O)on2)c(C)n1`: 1.59% (inactive). Next, `COc1ccc(S(=O)(=O)N2CN(CCc3ccc(OC)c(OC)c3)c3nc4ccccc4nc32)cc1`: 3.83% (inactive); `Cc1cccc(C(=O)Nc2ccccc2C(=O)NCc2cccnc2)c1`: -0.85% (inactive). On to `CCc1cccc(CC)c1NC(=O)COc1ccccc1C(=O)c1cc(C#N)c(=O)n(C2CCCCC2)c1`, for which the inhibition is -16.2% (inactive). With `O=C(O)c1ccc2c(c1)C(=O)N(c1ccc(/C=C/C(=O)c3ccccc3)cc1)C2=O`, the inhibition is -0.8% (inactive). Next, `O=c1c2cc3c(=O)n(CC4CCCO4)c(=O)c3cc2c(=O)n1CC1CCCO1` (centres undefined): 0.88% (inactive); `Cc1nccn1CCCNC(=O)CC1C(=O)NCCN1Cc1ccc(Cl)c(F)c1` (centres undefined): -15.6% (inactive); `Cc1nnc(-c2ccc(Oc3ccc(C)c(C)c3)c([N+](=O)[O-])c2)o1`: 2.54% (inactive). Next, `O=C(OCC(=O)c1c[nH]c2ccccc12)c1cccc(O)c1`: -10% (inactive); `CN(C)CCCCCN(C)Cc1cc2ccccc2o1`: 6.13% (inactive); `O=C(Nc1ccccc1Cl)c1ccc2nsnc2c1`: 7.26% (inactive).

For `O=C(Cc1ccccc1)NCc1ccc(F)cc1`, the inhibition was -9.59% (inactive). For `Cc1cccc(C(=O)NC(=S)N2CCN(c3ccc([N+](=O)[O-])cc3)CC2)c1` the value was -12.6% (inactive); for `O=C(COC(=O)c1cc(-c2cccs2)nn1-c1ccccc1)Nc1cc([N+](=O)[O-])ccc1Cl`, 7.72% (inactive); for `CCCCCCOc1ccc(OC(=O)c2cccnc2)cc1`, -5.46% (inactive). On to `O=C(/C=C/c1ccccc1)c1ccoc1`, for which the inhibition was 4.74% (inactive). For the compound `COc1ccc(C2CC(c3cccs3)=NN2c2ccc(F)cc2)cc1OC` (centres undefined), the inhibition is 5.58% (inactive). `CCOc1cc(NC(=S)NCc2ccco2)c(OCC)cc1NC(=O)c1ccco1`: the inhibition was -15.2% (inactive). Next, `COC(=O)Cc1cc(=O)n(-c2nc3ccccc3s2)[nH]1`: 25.2% (active); `CSC(=S)N/N=C/c1c[nH]c2ccccc12`: -16.8% (inactive). As for `CSc1ccc(/C=N/N2CCN(Cc3ccccc3Cl)CC2)cc1`, the inhibition was 8.51% (inactive). As to `Cn1cnnc1SCC(=O)Nc1ccc(N2CCOCC2)cc1`, the inhibition is -8.28% (inactive). With `O=C(COC(=O)Cc1ccc(F)cc1)Nc1cc(S(=O)(=O)N2CCOCC2)ccc1N1CCCC1`, the inhibition is -6.48% (inactive). For `CC(=O)c1c(C)[nH]c(C(=O)OCC(=O)Nc2sc3c(c2C#N)CCCC3)c1C` the value was -2.59% (inactive); for `N#CC1(NC(=O)COc2ccc3oc4ccccc4c3c2)CCCCC1`, -7.56% (inactive); for `CCN(CC)S(=O)(=O)c1cc([N+](=O)[O-])ccc1N=Nc1c(O)n(C)c2ccccc12`, 6.59% (inactive).

On to `CC1=NN(C(=O)CCc2ccccc2O)C(O)(C(F)(F)F)C1` (centres undefined), for which the inhibition is -5.78% (inactive).

As to `COc1cc(NC(=S)N2CCCC(C)C2)cc(OC)c1OC` (centres undefined), the inhibition is 6.42% (inactive). For `O=C(Nc1ccc(-n2ccnc2P(=O)(O)c2ccccc2)cc1)c1ccccc1Br` the value was -8.07% (inactive); for `CCC(C)(C)NC(=O)C(c1ccccn1)N(C(=O)c1csnn1)c1ccccc1` (centres undefined), 2% (inactive). Take `CCOc1ccc(N2C(=O)/C(=C/c3ccc(C)o3)N(C)C2=S)cc1`: the inhibition was -6.16% (inactive). Take `COC(=O)c1cc(C)sc1NC(=O)CC1Nc2ccccc2NC1=O` (centres undefined): the inhibition is 5% (inactive). For `CN(CCC1CCOCC1)Cc1cn[nH]c1-c1ccc(-c2ccccc2)cc1` the value was -6.36% (inactive); for `Cc1ccc(NC(=O)c2cc([N+](=O)[O-])ccc2Cl)c(O)c1`, -13.5% (inactive). `O=c1cnnc(Nc2ccccc2F)[nH]1`: the inhibition is 6.52% (inactive). Consider `COc1ccc(C2Nc3ccccc3C(=O)N2c2ccc(Cl)cc2)cc1Cn1cc([N+](=O)[O-])cn1` (centres undefined), for which the inhibition was -3.28% (inactive). As for `O=C(CSc1nnc(Nc2ccccc2)s1)Nc1cccnc1Cl`, the inhibition is -6.41% (inactive). As to `O=C(CCN1C(=O)c2ccncc2C1=O)Nc1cc(F)ccc1F`, the inhibition was 1.62% (inactive). `CC(=O)c1ccc(N=C2SCCCN2C(=O)C2CCCCC2)cc1`: the inhibition was 0.78% (inactive). In the case of `CC(CC(=O)O)C(=O)c1ccc(Cl)c([N+](=O)[O-])c1` (centres undefined), the inhibition is 1.72% (inactive). `CCOC(=O)CSc1nc(C)cc2c1C(=O)OC2`: the inhibition was 8.27% (inactive).

In the case of `O=C(NCc1ccc2c(c1)OCO2)c1ccc2c(c1)C(=O)N(CC1CCCO1)C2=O` (centres undefined), the inhibition was 16.9% (inactive). Take `CCN(CC)CCn1c(/N=C/c2cc(Br)ccc2O)nc2ccccc21`: the inhibition is 7.14% (inactive). `COc1cc(CN2CCNC(=O)C2CC(=O)NCCc2ncccc2C)cc(OC)c1` (centres undefined): the inhibition is -11.2% (inactive). For `COc1cccc(OC)c1C(=O)Nc1ccc(Cc2ccncc2)cc1` the value was 13.9% (inactive); for `CC(=O)NCCc1nc2cc(NC(=O)c3ccccc3)ccc2n1C`, -9.04% (inactive).
